# In article PMC5540273 (PLoS ONE, 2017):
# Experiments:
# Conditions in all cases: concentration: 1 μM, replicates: in singlicate; n = 1
# MARK4 = tested on: MARK4
# MAST1 = tested on: MAST1
# MEK1 = tested on: T1, MEK1
# T1 construct: gene MAP2K1
# MEK2 = tested on: T2, MEK2
# T2 construct: gene MAP2K2
# MEK3 = tested on: T3, MEK3
# T3 construct: gene MAP2K3
# MEK4 = tested on: T4, MEK4
# T4 construct: gene MAP2K4
# MEK5 = tested on: T5, MEK5
# T5 construct: gene MAP2K5
# MEK6 = tested on: T6, MEK6
# T6 construct: gene MAP2K6
# MELK = tested on: MELK
# MERTK = tested on: MERTK
# MET = tested on: MET
# MINK = tested on: T7, MINK
# T7 construct: gene MINK1
# MKK7 = tested on: MKK7
# MKNK1 = tested on: MKNK1
# MKNK2 = tested on: MKNK2
# MLCK = tested on: T8, MLCK
# T8 construct: gene MYLK3
# MLK1 = tested on: T9, MLK1
# T9 construct: gene MAP3K9
# MLK2 = tested on: MLK2
# MLK3 = tested on: MLK3
# MRCKA = tested on: MRCKA
# 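Note: KINOMEscan kinase panel screen.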
Compound,%Inh (MARK4),%Inh (MAST1),%Inh (MEK1),%Inh (MEK2),%Inh (MEK3),%Inh (MEK4),%Inh (MEK5),%Inh (MEK6),%Inh (MELK),%Inh (MERTK),%Inh (MET),%Inh (MINK),%Inh (MKK7),%Inh (MKNK1),%Inh (MKNK2),%Inh (MLCK),%Inh (MLK1),%Inh (MLK2),%Inh (MLK3),%Inh (MRCKA)
COc1cc(Nc2ccnc3ccc(C(F)(F)F)cc23)cc(OC)c1OC [GW577382],11%,4%,14%,0%,0%,32%,50%,0%,13%,27%,0%,17%,0%,29%,9%,0%,3%,31%,23%,22%
CCc1ccc(-c2ccc3c(c2)-c2nn(C)cc2S(=O)(=O)N3C)cc1,16%,0%,53%,18%,17%,0%,27%,0%,0%,0%,0%,41%,16%,37%,0%,28%,1%,29%,11%,0%
Cc1nc(N(C)[C@H]2CN(C(=O)CC#N)CC[C@H]2C)c2cc[nH]c2n1,12%,0%,2%,4%,10%,0%,0%,0%,0%,24%,0%,0%,0%,0%,0%,0%,0%,11%,0%,0%
Nc1ncnc2c1ncn2-c1cccc2ccccc12 [SKF-97184],29%,53%,5%,24%,38%,8%,26%,22%,0%,0%,0%,12%,0%,0%,0%,0%,0%,19%,0%,0%
Cc1cc(Nc2nc(-c3cccc(C)n3)nc3ccccc23)ccn1 [GW872411],27%,0%,2%,9%,12%,0%,4%,0%,0%,25%,32%,1%,0%,1%,0%,0%,0%,28%,0%,0%
CCn1c(-c2ccoc2)nc2cnccc21 [SB-733887],0%,9%,18%,0%,5%,14%,38%,0%,22%,5%,0%,0%,33%,13%,17%,0%,0%,0%,3%,1%
O=C(Nc1n[nH]c2cc(-c3ccccc3F)ccc12)C1CC1 [SB-733371],0%,52%,0%,14%,16%,0%,48%,0%,0%,0%,0%,69%,10%,0%,18%,29%,0%,5%,0%,0%
Nc1nc(-c2ccccc2F)c(-c2ccnc3ccccc23)s1 [GW560459],0%,0%,0%,0%,0%,40%,50%,5%,0%,0%,0%,81%,15%,12%,0%,0%,0%,0%,5%,15%
COc1cccc(-n2cnc3c(N)ncnc32)c1 [SKF-97416],0%,59%,12%,12%,43%,36%,80%,18%,0%,0%,0%,22%,30%,0%,31%,5%,2%,0%,0%,13%
COc1cc2nccc(Nc3cccc(Oc4ccccc4)c3)c2cc1OC.Cl [GW284543],1%,7%,87%,88%,0%,0%,99.9%,0%,8%,0%,0%,0%,0%,0%,0%,4%,0%,0%,11%,4%
CN1C(=O)C(Nc2ccccc2)=C(c2ccccc2)C1=O [SB-300079],12%,100%,19%,34%,25%,18%,41%,0%,0%,0%,0%,17%,20%,0%,0%,9%,0%,34%,0%,6%
CCC(=O)c1c(-c2ccccc2)c2cc(Cl)ccc2c(=O)n1Cc1cc(S(C)(=O)=O)n(CC(F)F)n1,0%,0%,1%,12%,0%,18%,0%,0%,0%,0%,6%,0%,0%,0%,0%,0%,42%,0%,0%,0%
COc1ccc(-n2cnc3c(N)ncnc32)cc1 [SKF-97236],19%,0%,0%,0%,11%,29%,56%,0%,0%,35%,0%,9%,15%,9%,33%,11%,0%,37%,20%,0%
CCn1c(-c2nonc2N)nc2ccccc21 [SB-693162/GW549034],0%,5%,30%,25%,47%,48%,18%,0%,15%,0%,14%,36%,0%,0%,59%,2%,0%,10%,0%,0%
CCC(=O)c1c(-c2ccccc2)c2cc(Cl)ccc2c(=O)n1Cc1cc(C(=O)NC2CC2)n(C)n1,13%,47%,6%,3%,2%,8%,11%,22%,0%,5%,0%,0%,25%,0%,11%,5%,0%,15%,0%,8%
Cl.NS(=O)(=O)c1cccc(Nc2cc(-c3ccc(F)cc3)n[nH]2)c1 [GW824645],6%,9%,12%,45%,22%,27%,70%,0%,0%,0%,0%,57%,19%,8%,0%,29%,0%,4%,0%,0%

Compound,%Inh (MARK4),%Inh (MAST1),%Inh (MEK1),%Inh (MEK2),%Inh (MEK3),%Inh (MEK4),%Inh (MEK5),%Inh (MEK6),%Inh (MELK),%Inh (MERTK),%Inh (MET),%Inh (MINK),%Inh (MKK7),%Inh (MKNK1),%Inh (MKNK2),%Inh (MLCK),%Inh (MLK1),%Inh (MLK2),%Inh (MLK3),%Inh (MRCKA)
O=c1cc(N2CCOCC2)nc2n(Cc3ccc(F)c(Cl)c3)ccn12 [GSK2297099],0%,0%,0%,0%,0%,5%,1%,14%,0%,0%,0%,0%,0%,5%,1%,7%,0%,0%,0%,0%
CN(C)c1cc(-c2ccc3c(N)n[nH]c3c2)nc(N)n1 [GSK2219329],1%,0%,0%,0%,0%,0%,13%,8%,0%,21%,0%,0%,0%,0%,9%,0%,3%,0%,3%,0%
COc1ccc(-c2cc3c(C)nc(N)nc3n([C@H]3CC[C@H](O)CC3)c2=O)cn1,0%,0%,0%,0%,0%,0%,0%,0%,3%,0%,0%,0%,0%,0%,0%,0%,0%,0%,0%,0%
O=C(NCCNc1ccnc(Nc2ccc(F)cc2)n1)Nc1ccc2c(c1)OCO2 [GSK1379882],0%,4%,9%,19%,4%,10%,9%,8%,8%,0%,0%,4%,0%,23%,5%,0%,0%,0%,0%,9%
Cc1cccc(-c2nc(Nc3ccc4c(cnn4C)c3)c3ccccc3n2)n1 [GW876731],8%,100%,0%,0%,0%,0%,0%,5%,0%,0%,3%,16%,10%,100%,9%,28%,12%,16%,0%,17%
COc1cc2ncn(-c3cc(OCc4ccncc4Br)c(C(N)=O)s3)c2cc1OC [GW854278],39%,3%,0%,13%,0%,16%,98.8%,0%,17%,11%,0%,44%,0%,15%,8%,0%,2%,17%,9%,0%
CCC(=O)c1c(-c2ccccc2)c2cc(Cl)ccc2c(=O)n1Cc1cc(S(C)(=O)=O)n(CCC(C)(C)O)n1,0%,0%,11%,19%,23%,40%,0%,8%,16%,13%,0%,0%,0%,0%,0%,7%,3%,0%,24%,0%
C[C@@H]1CC[C@H](C(=O)NC2CCCCC2)CN1c1cc(-c2ccc3c(N)n[nH]c3c2)nc(N)n1 [GSK2291363],11%,0%,0%,0%,18%,27%,35%,9%,26%,33%,0%,12%,0%,12%,18%,0%,4%,0%,32%,15%
O=C(Nc1n[nH]c2nc(-c3ccccc3)c(Br)cc12)C1CC1 [SB-708998],0%,0%,0%,0%,0%,21%,42%,0%,6%,27%,0%,6%,0%,7%,1%,21%,0%,18%,22%,0%
Cc1ccc(-c2ccc3c(ccc4sc5c(c43)NC[C@@H](C)N=C5N(C)C)n2)cn1,0%,0%,0%,0%,0%,0%,0%,2%,0%,0%,0%,0%,0%,0%,0%,0%,0%,0%,0%,0%
COc1ccc(Nc2nccc(N3CCC(NS(=O)(=O)c4ccc(NC(C)=O)cc4)C3)n2)cc1 (centres unmarked) [GSK1379729],0%,0%,0%,10%,12%,5%,36%,0%,17%,25%,10%,3%,19%,22%,0%,0%,0%,48%,18%,10%
COc1cc2nccc(Nc3ccc(OCc4ccc(NC(C)=O)cc4)cc3)c2cc1OC.Cl [GW440135],8%,0%,19%,0%,14%,2%,99.6%,0%,0%,40%,0%,70%,27%,6%,15%,0%,0%,2%,14%,9%
Cc1nnc(-c2ccc(C)c(-c3ccc(C(=O)O)cc3)c2)o1 [GW608005],21%,0%,0%,0%,0%,14%,0%,0%,0%,25%,0%,0%,13%,0%,0%,0%,0%,0%,0%,0%
COc1cc(OC)cc(-c2cc3cnc(N)nc3nc2NC(=O)NC(C)(C)C)c1,0%,0%,0%,0%,0%,0%,0%,0%,0%,0%,0%,9%,0%,0%,0%,0%,0%,0%,0%,0%
CCCC(=O)Nc1n[nH]c2ncc(-c3cccc4ccccc34)cc12 [SB-642057],0%,0%,4%,8%,0%,0%,12%,0%,33%,0%,0%,21%,0%,10%,7%,0%,0%,0%,0%,9%
